Shown are actives, neighbours in structure and some others; about 5.4% of the full set was active somewhere.
Gal4-VP16 FLuc: counter-screen for ROR gamma inhibitors: Gal4-VP16 reporter. AID 2546. Drosophila S2 Gal4-VP16 UAS-luciferase, luminescence, 20 h. Potency, µM (top dose mostly 53.6 µM), for the others: at the highest dose activity, negative = inhibition, usual class: inhibitors. 310,000 compounds, 3.5% hits;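 note: Gal4-VP16 expression switched on by copper sulfate through the metallothionein promoter; potency is the fitted concentration of half-maximal effect; % is set by controls: 0 for no effect and ±100 for the full control effect; nearly all actives have a fitted effect of over 50% in size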
Six1-Eya2 inh: inhibitors of human Six1/Eya2 interaction | 360,000 compounds, 0.56% hits | AID 651725 | AlphaScreen GST-Six1/His-Eya2 binding, biochemical; stronger effect = lower value | Q15475+O00167 | activity change, % (test concentration not listed); in the data active = activity change below about -65%; inconclusive = mostly about -30% to -63%; note: % is set by controls: 0 for no effect and ±100 for the full control effect
Target sequence (O00167 whole entry, looked up): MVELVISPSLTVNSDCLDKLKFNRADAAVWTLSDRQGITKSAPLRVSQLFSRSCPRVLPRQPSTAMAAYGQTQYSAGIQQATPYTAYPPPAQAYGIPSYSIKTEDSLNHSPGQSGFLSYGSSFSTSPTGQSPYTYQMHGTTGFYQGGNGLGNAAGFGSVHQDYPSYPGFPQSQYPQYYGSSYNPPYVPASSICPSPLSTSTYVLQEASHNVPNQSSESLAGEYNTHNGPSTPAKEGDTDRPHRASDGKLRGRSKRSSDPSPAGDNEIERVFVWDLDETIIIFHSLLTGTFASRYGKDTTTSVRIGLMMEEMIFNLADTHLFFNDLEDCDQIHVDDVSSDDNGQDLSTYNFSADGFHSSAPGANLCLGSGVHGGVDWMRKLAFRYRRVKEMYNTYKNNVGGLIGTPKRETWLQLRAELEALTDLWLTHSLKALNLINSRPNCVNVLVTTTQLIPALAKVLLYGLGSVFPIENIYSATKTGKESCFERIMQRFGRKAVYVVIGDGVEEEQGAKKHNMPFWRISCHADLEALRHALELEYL
Target sequence (Q15475 whole entry, looked up): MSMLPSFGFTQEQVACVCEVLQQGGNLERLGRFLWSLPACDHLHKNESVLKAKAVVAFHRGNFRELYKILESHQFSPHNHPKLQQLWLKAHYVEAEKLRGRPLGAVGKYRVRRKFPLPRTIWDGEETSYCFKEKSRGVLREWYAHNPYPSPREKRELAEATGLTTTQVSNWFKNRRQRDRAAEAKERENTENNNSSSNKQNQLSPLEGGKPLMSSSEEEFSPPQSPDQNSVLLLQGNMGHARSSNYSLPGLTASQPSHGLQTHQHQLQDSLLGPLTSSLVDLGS
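Compounds are tested against tagged Six1 and Eya2 proteins bridged by glutathione donor and nickel acceptor beads; after a one-hour incubation at 37 °C without light, AlphaScreen emission is recorded.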
p53 reactivation: mutant p53 re-activation in reporter cells | 320,000 compounds, 0.063% hits | AID 504706 | Potency, µM (doses to about 92.2 µM), without a hit: at the top dose activity change, positive = activation, actives largely listed as activators | H1299 p53-A138V BP100-luciferase reporter, luminescence, 24 h; note: potency is the fitted concentration of half-maximal effect; % of control where 0% means no effect; nearly all actives have a fitted effect of over 45% in size
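p53-null H1299 cells stably carrying temperature-sensitive p53-A138V and a BP100-luciferase reporter were pinned with compounds (4-point, 1:5 series) and held 24 hrs at 37 deg C. Luminescence was read 10 min after detection reagent.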
RORg inh: ROR gamma (mouse) transcription inhibition | 310,000 compounds, 5.4% hits | Drosophila S2 Gal4-RORgamma UAS-luciferase reporter, 20 h | P51450 | AID 2551 | Potency, µM (top dose mostly 53.6 µM), without a hit: at the highest dose activity change, negative = inhibition, most hits filed as inhibitors; note: potency is the fitted concentration of half-maximal effect; % is set by controls: 0 for no effect and ±100 for the full control effect; nearly all actives have a fitted effect of over 60% in size
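In this cell-based reporter format, copper sulfate (700 uM final) drives Gal4–ROR gamma fusion expression from a metallothionein promoter in Drosophila Schneider cells; compounds preincubated 1 hr, reporter read after 20 hr at ambient temperature.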
CtBP-E1A blk: CtBP/E1A binding inhibition | AlphaScreen GST-E1A/His-CtBP binding, 1536-well; stronger effect = lower value | 340,000 compounds, 0.49% hits | activity change, % (concentration not given with the values); in the data active = activity change below about -65%; inconclusive = mostly about -30% to -63%; note: % is set by controls: 0 for no effect and ±100 for the full control effect
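In 5 uL wells, 23 nL compound meets equimolar GST-E1A and His-CtBP (5X stock 125 nM each) for 2 h, 37 °C. Beads (5X, 50 ug/mL) then 1 h, 37 °C, dark.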
* marks the source's active call; other numbers are inactive results; ? = inconclusive; . = no result shown; [ ] = another dose, or the depositor's remark. Unless noted, calls come from the whole dose curve; as a rule, active = well fitted curve in the direction sought with a large enough effect; inconclusive = small, poorly fitted or top-dose-only effect, or another doubt; inactive = no such curve, though single readings can be large; an effect the other way counts as inactive or inconclusive.

SMILES	Gal4-VP16 FLuc	Six1-Eya2 inh	p53 reactivation	RORg inh	CtBP-E1A blk
CC(C)CNC(=S)NC(=O)c1ccc([N+](=O)[O-])cc1	14.1µM*	-12.5	28.4%	4.47µM*	1.9
CC(N)c1csc(Nc2ccc(C(=O)NCCCO)cn2)n1 (stereo not drawn)	.	-68.7*	.	.	-83.4*
Cn1ccnc1SCC(=O)c1cccc(Br)c1	-2.4%	-4.5	?	-2.6%	-8.2
CCCC(C(=O)NC(C)(C)C)N(CC1CCCO1)C(=O)CNS(=O)(=O)c1ccc(F)cc1 (stereo not drawn)	-2.2%	0.2	0.0%	-10.3%	5.9
COc1cccc(-c2ccc3ncnc(N(C)C)c3c2)c1	15.7%	.	.	-33.0%	.
COC(=O)N/N=C/c1ccc(-c2ccc(C)c(Cl)c2)o1	-6.7%	-4.3	9.4%	?	14.0
O=C(O)c1nn(CC(=O)N2CCN(S(=O)(=O)c3ccc(Cl)cc3)CC2)c(=O)c2ccccc12	-5.3%	-19.0	-0.7%	8.2%	-9.7
CCC(C)n1c(=S)[nH]c2c(sc3ccc([N+](=O)[O-])cc32)c1=O (stereo not drawn)	1.26µM*	0.6	1.9%	0.631µM*	-4.6
Cn1ncc2c(NNC(=O)Cc3ccccc3)ncnc21	-7.0%	2.8	-8.4%	16.3%	-0.8
Cc1ccc(C2=NCN(c3ccc(C(=O)O)cc3)C(=S)N2)cc1	-1.2%	.	-3.8%	1.4%	.
CC(=O)Nc1ccccc1C(=O)C(=O)Nc1ccc(F)c(Cl)c1	-1.6%	22.7	20.0%	?	.
CCC1(c2ccc(OC)cc2)NC(=O)N(CC(=O)c2ccc3c(c2)OCCO3)C1=O (stereo not drawn)	.	7.4	-7.4%	.	-7.5
Cc1ccsc1/C=N/n1c(-c2ccco2)n[nH]c1=S	-22.6%	0.5	-5.3%	-71.4%	2.7
S=C(NCc1ccco1)Nc1cccc(Cl)c1Cl	-17.8%	-8.7	6.2%	-103.5%	-3.3
S=C(NCc1ccco1)Nc1ccc(Oc2ccc(Cl)cc2)cc1	11.2µM*	-3.7	2.8%	2.82µM*	-2.8
CN(C)c1ccc(-n2cccc2/C=C/[N+](=O)[O-])cc1	-6.4%[10 µM]	0.6	-8.2%	11.2µM*	-21.4
Cn1cccc1/C=N/NC(=O)c1cccnc1	1.4%	-1.9	9.8%	-40.2%	8.2
CC(C(=O)NCCCc1ccccc1)c1ccc([N+](=O)[O-])cc1 (stereo not drawn)	?	9.0	-6.0%	15.1%	-2.1
CCN(CC)S(=O)(=O)c1cccc(NC(=O)COc2ccc(F)cc2Br)c1	24.8%	10.0	-1.1%	?	5.3
Cc1nc([N+](=O)[O-])c(NCCO)n1Cc1ccccc1	1.0%[10 µM]	6.0	-4.5%	-0.4%	4.2
COc1ccc(NC(=S)Nc2ccccc2)cc1	?	4.2	4.9%	?	2.6
Cn1c(/C=N/Nc2nc3ccccc3[nH]2)nc2ccccc21	12.6µM*	-13.6	1.2%	4.47µM*	0.0
COc1ccc(NC2=NCC(Cc3ccc(Br)cc3)S2)cc1 (stereo not drawn)	3.55µM*	-4.9	-12.7%	?	-26.6
C/C(=N\NC(=O)c1cc(-c2cccc([N+](=O)[O-])c2)n[nH]1)c1ccccc1O	17.8µM*	-1.6	24.2%	3.16µM*	-5.4
CCN(CC)c1ccc(Nc2nc(N3CCOCC3)c3ccccc3n2)cc1	11.2µM*	-81.3*	-0.7%	-41.7%	-78.4*
SMILES	Gal4-VP16 FLuc	Six1-Eya2 inh	p53 reactivation	RORg inh	CtBP-E1A blk
Cc1cc(-c2nnc(SCC(=O)Nc3ccc(Br)cc3F)n2N)n[nH]1	0.0%	-0.4	6.8%	-23.7%	0.0
O=C(NNc1ncnc2c1cnn2-c1ccc(F)cc1)c1cccs1	-5.1%	-1.0	2.6%	12.6µM*	8.8
Cc1ccccc1Nc1nc(N)[nH]c(=O)c1N=O	.	?	.	.	-86.4*
CCCCCCC[C@@H](C/C=C/CCC(=O)N(C)C/C(=C/Cl)C/C(=C\C(=O)N1CC(OC)=CC1=O)OC)OC	.	3.9	31.6µM*	.	-3.1
CCOc1ccc(NC(=S)NN2C(C)CCCC2C)cc1 (stereo not drawn)	8.91µM*	2.2	2.9%	2.24µM*	3.5
Cc1ccc2nc(NCc3ccco3)c(C=NCc3ccco3)c(=O)n2c1	-6.3%	0.9	?	33.0%	-12.8
COc1ccc(-c2cn3cc(C)ccc3n2)cc1OC	?	-15.2	?	11.2µM*	-13.2
c1ccc(-c2csc3ncnc(NCC4COc5ccccc5O4)c23)cc1 (stereo not drawn)	0.891µM*	-8.2	2.0%	7.08µM*	4.5
CCc1ccc(N2C(=O)C(Cl)=C(N3CCOCC3)C2=O)cc1	12.6µM*	-2.0	2.0%	30.0%	3.9
O=C(c1ccco1)N1CCN(Cc2cc(=O)c(OCc3ccccc3F)co2)CC1	.	-1.7	5.8%	.	8.3
O=C1c2ccccc2C(=O)c2c1ccc1c(=O)n(C3CCCCC3)[nH]c21	-29.8%	-6.8	?	7.94µM*	-15.6
Cn1c(=O)c(=O)n(C)c2cc([N+](=O)[O-])c([N+](=O)[O-])cc21	?	-10.4	-9.3%	7.94µM*	9.6
Cn1c(SCCC#N)nnc1-c1ccc(F)cc1	3.7%	.	-0.3%	-26.5%	.
O=c1c2c(-c3ccccc3)csc2ncn1/N=C/c1cccc([N+](=O)[O-])c1O	-2.1%	?	-2.6%	20µM*	-72.2*
Cc1cccc(-n2c(C)c(C)c3c(N)ncnc32)c1	3.4%	-5.7	2.5%	9.2%	-8.4
O=C(Nc1nnc(-c2ccccc2)o1)Nc1ccccc1Cl	-8.1%	0.2	-1.0%	39.6%	0.4
Cc1cc(NC(=O)CN2CCOCC2)n(-c2ccccc2)n1	-28.4%	13.9	0.2%	-4.3%	3.4
O=C(CSc1nnc(-c2ccc(O)cc2)o1)N1CCOCC1	4.0%	-4.6	?	3.8%	6.4
O=C(N/N=C/c1cccc2ccccc12)c1cccnc1	20.4%	-22.1	2.2%	-4.0%	-7.6
Cc1cc(NC(=O)CSc2ccc3nnc(-c4cccs4)n3n2)no1	0.0%	?	-9.6%	-5.8%	-67.6*
COc1cccc(/C=C/C(=O)OCC(=O)c2c[nH]c3ccccc23)c1	.	-16.3	1.0%	.	-78.5*
O=C(Nc1ccc(Cl)cc1)c1ccc(OCC2CCCO2)cc1 (stereo not drawn)	-0.3%	0.0	25.4%	9.9%	6.1
CC1CC(C)(C)CC2(C1)NC(=S)N(c1ccccc1)N2 (stereo not drawn)	?	2.8	5.0%	7.08µM*	5.5
C/C(=N\NC(=O)C1CC1)c1ccccc1Br	10µM*	2.2	-4.4%	?	5.2
Cc1cccc(-n2ncc3c(NCc4ccco4)ncnc32)c1	3.8%	-16.8	?	?	-0.3

Bioassay records: PubChem BioAssay, National Center for Advancing Translational Sciences (NCATS)
